What was measured:
Test in all cases: PBM binding z-score (relative to random genomic background probes); higher = stronger binding; sequences stand for … in GC…GCGATTGACAGCGTAGAATGAAGG
[1] = system: FXR:RXRa (NR concentration 270 nM, RXRa partner concentration 90 nM)
How it was run: (§1)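 Scanned fluorescence from custom Agilent 4×180K protein-binding microarrays was regression-normalized. Binding z-scores use random background probes as reference. Ligand-free nuclear receptor dimers were incubated on the arrays for 1 h and detected with antibodies against each partner (one per run).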

[2] = system: LXRa:RXRa (NR concentration 270 nM, RXRa partner concentration 90 nM)
How it was run: as §1

[3] = system: LXRa homodimer (NR concentration 270 nM)
How it was run: as §1

[4] = system: LXRb:RXRa (NR concentration 270 nM, RXRa partner concentration 90 nM)
How it was run: as §1

[5] = system: LXRb homodimer (NR concentration 270 nM)
How it was run: as §1

[6] = system: PPARa:RXRa (NR concentration 270 nM, RXRa partner concentration 90 nM)
How it was run: as §1

[7] = system: PPARg:RXRa (NR concentration 180 nM, RXRa partner concentration 90 nM)
How it was run: as §1

[8] = system: PPARg:RXRa 270nM:90nM, anti-RXR (NR concentration 270 nM, RXRa partner concentration 90 nM)
How it was run: as §1

[9] = system: PPARg:RXRa 30nM:10nM, anti-RXR (NR concentration 30 nM, RXRa partner concentration 10 nM)
How it was run: as §1

[10] = system: PPARg:RXRa 90nM:30nM, anti-RXR (NR concentration 90 nM, RXRa partner concentration 30 nM)
How it was run: as §1

[11] = system: PPARg:RXRa DBDmut IVT, anti-RXR (DBD mutation: RXRa K156A/R161A, NR concentration 270 nM, RXRa partner concentration 90 nM)
How it was run: as §1

[12] = system: PPARg:RXRa IVT, anti-PPARg (NR concentration 270 nM, RXRa partner concentration 90 nM)
How it was run: as §1

[13] = system: PPARg DBDmut:RXRa IVT, anti-PPARg (DBD mutation: PPARg1 K132A/R137A, NR concentration 270 nM, RXRa partner concentration 90 nM)
How it was run: as §1

[14] = system: PPARg DBDmut IVT, anti-PPARg (DBD mutation: PPARg1 K132A/R137A, NR concentration 270 nM)
How it was run: as §1

[15] = system: PPARg homodimer (NR concentration 180 nM)
How it was run: as §1

[16] = system: PXR:RXRa (NR concentration 270 nM, RXRa partner concentration 90 nM)
How it was run: as §1

[17] = system: PXR homodimer (NR concentration 270 nM)
How it was run: as §1

[18] = system: RARa:RXR (NR concentration 270 nM, RXRa partner concentration 90 nM)
How it was run: as §1

[19] = system: RARa homodimer (NR concentration 270 nM)
How it was run: as §1

[20] = system: RARb:RXRa (NR concentration 270 nM, RXRa partner concentration 90 nM)
How it was run: as §1

Row | Sequence | PBM binding z-score [1] | PBM binding z-score [2] | PBM binding z-score [3] | PBM binding z-score [4] | PBM binding z-score [5] | PBM binding z-score [6] | PBM binding z-score [7] | PBM binding z-score [8] | PBM binding z-score [9] | PBM binding z-score [10] | PBM binding z-score [11] | PBM binding z-score [12] | PBM binding z-score [13] | PBM binding z-score [14] | PBM binding z-score [15] | PBM binding z-score [16] | PBM binding z-score [17] | PBM binding z-score [18] | PBM binding z-score [19] | PBM binding z-score [20]
1 | ACTAGCAGGCCAAGTTTGGGTCACTTAAACAAAG | 0.098 | 0.217 | -0.18 | 0.878 | -0.362 | 1.52 | 0.21 | 0.715 | -0.186 | 0.815 | 0.815 | 1.34 | -0.398 | -0.134 | 0.336 | 0.603 | -0.404 | 1.6 | -0.389 | 1.91
2 | CGAACTAGGTCAACCAGGACAGTGAATACATTGA | 4.29 | 2.78 | 0.571 | 2.31 | 0.00788 | 4.98 | 8.21 | 6.58 | 4.17 | 5.96 | 8.5 | 8.35 | 1.56 | 1.35 | 1.73 | 2.02 | 0.839 | 2.3 | 0.835 | 4.17
3 | ACTAGCAGACCAAGGGTCACTCAAGATTAGTCCG | 2.1 | 2.89 | 0.341 | 2.8 | -0.191 | 3.74 | 4.94 | 5.53 | 3.15 | 5.96 | 0.108 | 1.84 | 0.151 | -0.38 | 1.55 | 2.8 | -0.1 | 3.46 | 1.31 | 3.28
4 | GCTTACGGGTCAAAGATTATAGCATGAATAGAAT | 5.74 | 3.66 | -0.0414 | 3.8 | 0.557 | 5.34 | 6.3 | 6.09 | 3.92 | 5.77 | 3.85 | 3.76 | 1.41 | 1.16 | 1.35 | 3.23 | -0.0668 | 4.47 | 0.373 | 3.39
5 | CGTCAAAGTTCAACTAAGGTAAGGTAAAGCACGC | 7.07 | 6.11 | 4.02 | 3.87 | 1.73 | 5.14 | 5.27 | 5.34 | 2.26 | 4.31 | 0.313 | 2.23 | 0.694 | 0.769 | 2.56 | 5.25 | 3.24 | 4.42 | 1.63 | 5.2
6 | ATATGTAGGTTACATCCGGGTCATTCAGGCTATG | 2.66 | 4.27 | 1.82 | 3.02 | 0.76 | 4.32 | 5.92 | 5.17 | 2.54 | 4.54 | 7.56 | 7.11 | 2.58 | 1.6 | 2.15 | 3.62 | 2.13 | 3.64 | 0.928 | 2.23
7 | CATACGGGGTCAGCTAGGCCAGAGTAGGGACGGC | 7.18 | 5.6 | 0.0211 | 4.81 | 1.12 | 6.17 | 7.29 | 6.63 | 3.71 | 5.39 | 2.55 | 4.45 | 1.49 | 1.86 | 2.4 | 4.79 | 0.529 | 5.51 | 0.858 | 4.84
8 | GCTATTAGTTGAAAGGGCAACCGTATGATTCTCG | 0.693 | 0.878 | 0.327 | 1.1 | -0.2 | 2.2 | 2.64 | 4.69 | 2.25 | 4.37 | 0.503 | 1.17 | 0.375 | 0.271 | 1.91 | 1 | 0.322 | 1.49 | 0.819 | 2.11
9 | CCAGACAGGTGAAAGGTACCTCAGTCTGGTACGC | -0.0455 | 0.27 | -0.338 | 0.286 | -0.978 | 2.28 | 3.4 | 4.94 | 2.26 | 4.17 | 1.66 | 1.96 | -0.554 | -0.542 | 0.247 | 0.109 | -0.251 | 0.49 | -0.2 | 0.786
10 | CGTCAAAGATCAACTAAGGTAACGTAAAGCACGC | 1.52 | 0.952 | 0.0696 | 0.635 | -0.0274 | 1.19 | 0.897 | 0.957 | 0.274 | 0.711 | -0.00407 | 0.5 | 0.6 | 0.489 | 0.91 | 1.32 | 0.224 | 1.52 | 0.595 | 0.548
11 | TCTTGTGGATCAGCAGGTTAAGAAAGCTGGCCAA | 0.261 | 0.254 | -0.184 | 0.0295 | -0.411 | 0.761 | -0.589 | 1.27 | 2.47 | 1.83 | 1.59 | 0.745 | -0.449 | 0.165 | 0.237 | 0.354 | -0.204 | 0.573 | 0.249 | 0.338
12 | CCTACTGCGCCAAGGTCATTGATCAGTCAAAGCA | 3.5 | 3.48 | 2.13 | 3.52 | 0.86 | 3.75 | 0.507 | 1.59 | -0.0931 | 0.819 | 0.265 | 0.978 | -0.442 | -0.653 | 2.68 | 3.85 | 2.48 | 3.83 | 1.07 | 3.51
13 | AGTGAAAGTTCATCTAGGTAACGTAAGATATGCT | 5.95 | 5.92 | 5.06 | 3.56 | 1.86 | 4.52 | 5.39 | 5.5 | 2.65 | 4.84 | 0.529 | 3.41 | 1.8 | 1.64 | 2.58 | 4.68 | 6.78 | 3.24 | 1.4 | 4.63
14 | TATACAGGGTCAAAGTCCAGAGTACGAATGTCGA | 6.87 | 6.67 | 3.54 | 5.33 | 3.32 | 5.98 | 6.93 | 6.5 | 3.78 | 5.77 | 2.42 | 4.52 | 3.19 | 3.67 | 3.98 | 4.6 | 1.31 | 5.3 | 2 | 4.42
